Bioassay records as filed in PubChem BioAssay.
Pol eta inh: blocks human DNA polymerase eta activity; Q9Y253; Potency, µM (titrated, usually from 114 µM), for inactives: top-dose activity change, negative = inhibition, hits mostly inhibitors; 390,000 compounds, 1.2% hits; recombinant Pol eta, fluorescent DNA replication assay; also: % is scaled to controls: 0 for no effect and ±100 for the full control effect
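Fluorescent replication assay: 50 nM final substrate added after a 15 min room-temperature compound preincubation with 10 nM enzyme. Signal taken at 0 min and again at 10 min.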
L3MBTL1 inh: inhibitors of human L3MBTL1. Q9Y468. AlphaScreen L3MBTL1–H3K9me1 peptide binding. Potency, µM (highest dose often 57.1 µM), for the others: top-dose activity, negative = inhibition, usual class: inhibitors. 230,000 compounds, 0.66% hits. AID 485360; also: % is scaled to controls: 0 for no effect and ±100 for the full control effect; nearly all actives have a fitted effect of over 60% in size
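L3MBTL1 (50 nM) pre-complexed 30 min with biotinylated H3(1-15)K9me1 peptide (75 nM), then compounds added for 30 min at room temperature; AlphaScreen streptavidin donor/nickel chelate acceptor beads (10 ug/mL final) read after 30 min dark incubation.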
Pol iota inh: DNA polymerase iota (human) inhibition; 390,000 compounds, 1% hits; AID 588590; Potency, µM (series often up to 115 µM), for inactives: at the top dose activity, negative = inhibition, actives largely listed as inhibitors; Pol iota fluorescent replication assay, 10 min
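Pol iota at 10 nM preincubated 15 min with compounds at room temperature; reaction started with fluorescent substrate, 50 nM final. Fluorescence read kinetically at 0 and 10 min; buffer-only wells as negative control.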
Pol beta inh: DNA polymerase beta (human) inhibition; P06746; Pol beta primer extension/strand displacement, fluorescence kinetic; Potency, µM (titrated, usually from 114 µM), inactives show at the top dose activity change, negative = inhibition, actives largely listed as inhibitors; 340,000 compounds, 1.3% hits; AID 485314; also: % is scaled to controls: 0 for no effect and ±100 for the full control effect
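Human Pol beta at 10 nM; strand-displacement substrate 50 nM final. Compound exposure 15 min at room temperature before start, reaction 10 min at room temperature.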
POLK inh: blocks human DNA polymerase kappa activity. purified Pol kappa, fluorescent DNA synthesis assay, 10 min. 400,000 compounds, 0.53% hits. Potency, µM (series often up to 107 µM), for inactives: at the top dose activity, negative = inhibition, hits mostly inhibitors. AID 588579. Q9UBT6; also: % is scaled to controls: 0 for no effect and ±100 for the full control effect
Target sequence (Q9UBT6 whole entry, looked up): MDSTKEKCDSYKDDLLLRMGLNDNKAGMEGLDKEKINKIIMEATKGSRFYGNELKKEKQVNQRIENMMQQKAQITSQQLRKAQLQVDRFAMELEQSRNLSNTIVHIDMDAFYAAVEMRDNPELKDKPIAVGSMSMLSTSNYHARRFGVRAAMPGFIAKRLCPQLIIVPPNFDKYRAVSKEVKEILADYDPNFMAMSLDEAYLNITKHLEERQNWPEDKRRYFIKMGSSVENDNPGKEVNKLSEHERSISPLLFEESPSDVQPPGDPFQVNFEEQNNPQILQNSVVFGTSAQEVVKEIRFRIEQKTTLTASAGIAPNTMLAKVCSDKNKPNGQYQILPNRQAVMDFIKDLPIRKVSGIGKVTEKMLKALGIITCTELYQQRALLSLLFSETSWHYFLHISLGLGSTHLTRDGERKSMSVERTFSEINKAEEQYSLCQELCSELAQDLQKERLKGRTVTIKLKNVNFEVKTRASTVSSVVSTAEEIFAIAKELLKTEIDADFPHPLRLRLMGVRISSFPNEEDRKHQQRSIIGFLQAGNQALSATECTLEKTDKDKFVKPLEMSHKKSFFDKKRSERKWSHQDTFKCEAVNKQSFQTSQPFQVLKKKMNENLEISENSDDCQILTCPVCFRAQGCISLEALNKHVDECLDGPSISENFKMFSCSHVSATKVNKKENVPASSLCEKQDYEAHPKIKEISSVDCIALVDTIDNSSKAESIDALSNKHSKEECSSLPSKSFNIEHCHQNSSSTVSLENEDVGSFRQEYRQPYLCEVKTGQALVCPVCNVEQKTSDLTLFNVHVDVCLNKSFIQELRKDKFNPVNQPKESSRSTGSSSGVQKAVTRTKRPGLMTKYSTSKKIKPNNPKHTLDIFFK
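Inhibition of 10 nM Pol kappa is measured by a fluorescent read-out at 0 and 10 min following addition of 50 nM substrate (final), with a 15-min room-temperature compound preincubation.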
Numbers without * were called inactive; ? = inconclusive; · = no result given; [ ] = dose if it differs, or a comment. Compounds with a hit are over-represented: about 2.4% of the library has one in this group of screens. Calls follow the shape of the dose curve; as a rule, active = well fitted curve in the direction sought with a large enough effect; inconclusive = small, poorly fitted or top-dose-only effect, or another doubt; inactive = no such curve, though single readings can be large; an effect the other way counts as inactive or inconclusive. Potency is read from the fitted curve at half-maximal effect.

SMILES	Pol eta inh	L3MBTL1 inh	Pol iota inh	Pol beta inh	POLK inh
O=C(CN1C(=O)COc2ccc(S(=O)(=O)Nc3ccccc3)cc21)NCc1ccccc1Cl	-8.1%	·	23.4%	-3.4%	-9.3%
CCc1ccccc1NC(=O)c1cc(S(=O)(=O)N2CCc3ccccc32)ccc1F	-10.1%	·	12.7%	3.0%	-8.1%[60.1 µM]
N=c1c(C(=O)NCc2ccc3c(c2)OCO3)cc2c(=O)n3ccccc3nc2n1Cc1cccnc1	?	1.1%	39.8µM*	39.8µM*	-20.1%
COc1cc(OC)c(/C=C/c2cc[n+](C)c3ccccc23)c(OC)c1	·	·	9.3%	·	0.7%
Cc1ccc(S(=O)(=O)N2CCN(C(=O)COC(=O)/C=C/c3ccc(Cl)cc3)CC2)c(C)c1	-12.7%	·	7.1%	·	-17.8%
CCCc1cc(C(=O)N2CCN(C(c3ccccc3)c3ccccc3)CC2)no1	?	8.4%	?	-19.3%	89.1µM*
COc1cccc(CNC(=O)c2c(C)oc3nc(C)nc(N4CCOCC4)c23)c1	1.8%	·	-19.8%	3.3%	-10.1%
CCN(CC)c1ccc(N2C(=O)/C(=C/c3cccs3)SC2=S)cc1	0.0%	-0.7%	10.2%	103.5%	-3.1%
COC(=O)C1=C(C)N(c2cc(C)cc(C)c2)/C(=C/c2ccco2)C1=O	-6.7%	12.6µM*	?	?	?
COc1cc(/C=C/c2nc3ccc([N+](=O)[O-])cc3s2)ccc1OCC(=O)O	·	0.4%	·	?	·
O=S(=O)(c1ccccc1)N1CCSC1c1ccco1 (configuration not stated)	?	-14.1%	?	44.7µM*	-7.9%
CCCC[C@H]1CCCO[C@@](C(=O)NCCN2CCOCC2)(C(F)(F)F)C1	·	·	8.0%	·	13.3%
Cc1nc(NC(=O)C(C)(C)C)sc1-c1csc(N)n1	-6.4%	·	·	·	·
CSc1nsc(/C=C/Nc2ccc(O)cc2C)c1C#N	-16.6%	-29.9%	25.1µM*	0.2%	-27.9%
CCn1nnc2cc(C(=O)Nc3cccc(Cl)c3C)ccc21	4.8%	·	2.8%	-0.7%	-3.4%
Cc1ccc(Cl)cc1NC(=O)CN1C(=O)CCc2ccccc21	-9.5%	·	17.0%	0.5%	1.5%
Cc1cc(C)nc(Sc2ccc([N+](=O)[O-])cc2[N+](=O)[O-])n1	?	-0.9%	4.1%	12.4%	-10.1%
O=C(NCc1ccccn1)c1ccc(Cn2c(=S)[nH]c3ccc(Br)cc3c2=O)cc1	-7.5%	-3.5%	179.8%	-24.8%	-2.4%
COc1ccc(/C=C2/Sc3ccc(C(=O)N4CCOCC4)cc3NC2=O)cc1OC	-7.4%	·	-19.2%	-2.0%	13.7%
O=C1C2CC=C(Cl)CC2C(=O)N1c1ncn[nH]1 (configuration not stated)	22.4µM*	?	?	28.2µM*	-3.5%
COc1ccc(N(C)C(=O)c2cn(C3CCCCC3)c(=O)c3c2c2ccccc2n3C)cc1	-19.7%	·	6.0%	?	2.1%
O=C(N/N=C\c1ccc(-c2ccccc2[N+](=O)[O-])o1)C1COc2ccccc2O1 (configuration not stated)	?	-15.3%	30.1%	6.2%	-6.1%
CC(C)Oc1ccc(/C(O)=C2/C(=O)C(=O)N(Cc3cccnc3)C2c2ccco2)cc1 (configuration not stated)	2.9%	5.0%	?	31.6µM*	-7.4%
COc1ccc(-c2c[n+]3c4n2CCCCC4=C(c2ccccc2)C3)cc1	-0.2%	-16.6%	8.6%	11.2µM*	-6.3%
CC1CC(=O)c2c(cc3c(-c4c(O)cc(O)c5c(O)c6c(cc45)OC(C)CC6=O)c(O)cc(O)c3c2O)O1 (configuration not stated)	10µM*	0.631µM*	1.12µM*	17.8µM*	?
SMILES	Pol eta inh	L3MBTL1 inh	Pol iota inh	Pol beta inh	POLK inh
CCCOc1ccc(/C=C2\SC(N)=NC2=O)cc1OC	-17.8%	·	?	56.2µM*	3.3%
CCCCNS(=O)(=O)c1cc(-c2nn(C)c(=O)c3ccccc23)ccc1C	?	·	?	35.5µM*	?
O=C1c2cccc(O)c2C(=O)c2c(O)cccc21	·	-28.5%	·	10.4%	-9.0%[60.1 µM]
COc1cc(N2Cc3ccccc3C2)ccc1C=O	?	-11.7%	?	11.2µM*	-23.3%
COc1ccc(NC(=O)CSc2nc(O)cc(=O)n2C)cc1	-1.3%	·	?	-0.3%	?
C=CCn1c(SCC(=O)NC2CCCC2)nnc1-c1cccnc1	-1.3%	·	39.0%	-6.9%	-6.8%
Cc1cccc(NC(=O)CNC(=O)c2ccc3nc[nH]c3c2)c1C	12.6µM*	?	?	·	?
O=C(N/N=C/c1cc(Br)c(O)c(Br)c1O)c1cccnc1	39.8µM*	·	7.1%	39.8µM*	-1.5%
COc1ccc2ccccc2c1C(O)c1nccn1C (configuration not stated)	-8.8%	1.5%	25.1µM*	-14.0%	-26.5%
COCCNC(=S)Nc1ccc2nsnc2c1	-5.7%	1.5%	20µM*	43.0%	-12.7%
CC(C)c1ccc(/C=C2\C(=N)N3N=C(CC(=O)N4CCCCC4)SC3=NC2=O)cc1	-2.9%	·	20µM*	-32.9%	?
COc1ccc(C(=O)COC(=O)c2ccccc2O)c(OC)c1	25.1µM*	8.91µM*	28.2µM*	·	?
COc1ccc(/C=C2\SC(=Nc3ccccc3Cl)NC2=O)c(OC)c1	-18.5%	·	·	·	·
Cc1ccccc1N1CC(C(=O)Nc2nnc(SCc3cccnc3)s2)CC1=O (configuration not stated)	17.8µM*	·	?	31.6µM*	-14.0%
COc1ccccc1CNC(=O)Cn1ncc2c(C)n(Cc3ccccc3Cl)c(C)c2c1=O	-6.6%	·	-12.3%	?	-24.5%
O=C(Nc1nnc(SCc2cccnc2)s1)C1CC(=O)N(c2ccc(F)cc2)C1 (configuration not stated)	?	·	?	?	-9.0%
CCCn1c(CCC(=O)Nc2ccc(C)c(Cl)c2)nc2cccnc21	-7.7%	·	29.1%	0.1%	-13.4%
CN(C)/[N+]([O-])=N/Oc1cc(O/[N+]([O-])=N/N2CCCC2CO)c([N+](=O)[O-])cc1[N+](=O)[O-] (configuration not stated)	·	·	-4.8%	·	-11.8%
O=C(O)C1(C(=O)O)CCC1	-1.6%	9.3%	-3.2%	·	-18.0%
COc1ccc(C2=C(C)C(=O)N(Cc3ccc(C(=O)Nc4cc(C)ccc4C)cc3)S2(=O)=O)cc1	·	·	-0.3%	13.6%	4.3%
CCC(C)NC(=O)CSc1nc2n[nH]c(C)c2c(=N)n1-c1ccc(C)c(Cl)c1 (configuration not stated)	-8.2%	·	?	-1.4%	-5.0%[60.1 µM]
COc1cccc(N2CC(C(=O)Nc3nnc(SCc4cccnc4)s3)CC2=O)c1 (configuration not stated)	?	-8.1%	?	25.1µM*	-7.9%
Cc1ccc(O)c(N=NC2=C(O)CC(C)(C)CC2=O)c1	-15.5%	28.2µM*	-3.9%	1.3%	-7.7%
CC1=C(C(=O)Nc2cccnc2)C(c2ccc(F)cc2)n2nc(SCc3ccccc3F)nc2N1 (configuration not stated)	3.1%	·	-19.8%	1.5%	-6.3%
O=C1OC(c2ccccc2)=N/C1=C/c1cccc(OC(=O)c2cccs2)c1	-4.6%	·	-19.6%	·	13.0%
Cc1cc(C(=O)N/N=C/c2ccc(-c3ccccc3Cl)o2)n[nH]1	?	3.4%	-55.5%	10µM*	?
Cc1ccc(-c2cc(C(=O)N3CCN(c4ccc(F)cc4)CC3)c3ccccc3n2)o1	?	-20.1%	35.5µM*	28.2µM*	-21.0%
COc1cccc2cc(C(=O)NCc3ccco3)c(=Nc3ccc(C(=O)O)cc3)oc12	89.1µM*	·	8.2%	-8.2%	0.4%
Cc1cc(C)n(-c2nc3ccccc3s2)n1	-4.2%	10.4%	0.8%	-1.0%	-4.5%[60.1 µM]
